Bioassay records (PubChem)
TbPYK inhibitor: blocks Trypanosoma brucei pyruvate kinase. Potency, µM (doses to about 76.8 µM), for the others: at the highest dose activity, negative = inhibition, usual class: inhibitors. 410,000 tested, 0.12% active. Q57TT1. TbPYK enzyme, Kinase-Glo Plus ATP luminescence, 45 min; further: nearly all actives have a fitted effect of over 50% in size
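T. brucei PYK with substrate was exposed to pin-transferred compounds across a concentration series, then started with 130 uM ADP (final). After 45 min at room temperature, Kinase-Glo Plus luminescence was read, normalized and curve-fitted.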
Sm TGR block: S. mansoni TGR enzyme inhibition; purified TGR, DTNB reduction, TNB absorbance 405 nm; Potency, µM (series often up to 114 µM), inactives show at the top dose activity change, negative = inhibition, most hits filed as inhibitors; AID 485364; 360,000 tested, 3% active; further: nearly all actives have a fitted effect of over 60% in size
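First, TGR (20 nM dispensed) and NADPH were mixed with compound. Second, a 15 min room-temperature incubation followed. Third, further NADPH and then DTNB were added to start the reaction. Finally, TNB absorbance was monitored kinetically.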
AMA1-RON2 inh: inhibitors of Plasmodium falciparum AMA1-RON2 interaction; 360,000 tested, 0.2% active; Potency, µM (series often up to 58.2 µM), inactives show at the top dose activity change, negative = inhibition, hits mostly inhibitors; AlphaScreen AMA1-biotinylated RON2 peptide binding; AID 720542;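 further: 0% = vehicle wells and -100% = peptide control; nearly all actives have a fitted effect of over 45% in size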
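AMA1 (3D7) with his tag at 25 nM final met compounds first, then biotinylated RON2 peptide at 25 nM; detection used donor plus acceptor beads, 10 µg/mL apiece, read by AlphaScreen after 30 min at room temperature.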
RE007 growth inh: less growth of the S. pombe RE007 Vpr strain; S. pombe RE007 Vpr strain, BacTiter-Glo ATP luminescence, 24 h; Potency, µM (titrated, usually from 92.2 µM), for inactives: top-dose activity change, negative = less growth, hits mostly inhibitors; 360,000 tested, 0.21% active; AID 651644; active means well fitted falling curve with a large enough effect; inconclusive means small, poorly fitted or top-dose-only effect; inactive means no such curve, though single readings can be large or run the other way; further: nearly all actives have a fitted effect of over 50% in size
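Fission yeast RE007 carrying one integrated HIV-1 vpr copy, seeded at OD 0.01 in PMG+AL medium with 23 nL pinned compound. Grown 24 h at 30 degrees; viability read by BacTiter-Glo luminescence after 5 min.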
LmPK inhibitor: LmPK (Leishmania mexicana) enzyme inhibition. Q27686. purified LmPK, Kinase-Glo ATP luminescence, 1 h. Potency, µM (top dose mostly 57.5 µM), without a hit: at the top dose activity change, negative = inhibition, usual class: inhibitors. 290,000 tested, 0.37% active. AID 1721
Target sequence (Q27686 whole entry, looked up): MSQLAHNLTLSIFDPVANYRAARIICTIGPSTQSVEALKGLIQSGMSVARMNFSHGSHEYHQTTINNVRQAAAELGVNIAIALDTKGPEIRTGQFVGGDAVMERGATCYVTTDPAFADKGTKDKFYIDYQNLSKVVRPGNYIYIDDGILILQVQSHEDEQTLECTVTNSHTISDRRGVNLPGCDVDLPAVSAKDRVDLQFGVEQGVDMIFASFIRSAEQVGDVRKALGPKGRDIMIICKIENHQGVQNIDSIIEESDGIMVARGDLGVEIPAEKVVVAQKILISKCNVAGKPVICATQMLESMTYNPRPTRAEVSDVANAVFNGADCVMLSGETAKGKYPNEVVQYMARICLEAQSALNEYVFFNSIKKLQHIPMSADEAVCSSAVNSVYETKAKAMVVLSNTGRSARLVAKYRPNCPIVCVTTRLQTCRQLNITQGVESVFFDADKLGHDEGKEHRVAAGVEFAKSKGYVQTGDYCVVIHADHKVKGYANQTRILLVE
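Purified LmPK (0.1 nM) converted ADP (0.1 mM) to ATP with PEP (0.5 mM) in imidazole buffer pH 7.2 with KCl and MgCl2, 1 h at room temperature. ATP was read by Kinase-Glo luminescence; data normalized to uninhibited and no-enzyme controls.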
The depositor's hits bear a star; u = inconclusive; x = no result given; [ ] = another dose, or the depositor's remark. Shown are actives, neighbours in structure and some others; about 3.2% of the full set was active somewhere. Unless noted, the call rests on the fitted dose curve; in most records, active means well fitted curve in the direction sought with a large enough effect; inconclusive means small, poorly fitted or top-dose-only effect, or another doubt; inactive means no such curve, though single readings can be large; an effect the other way counts as inactive or inconclusive. Unless noted, on the % scale 0 is the no-effect control and ±100 the full control effect; potency means the concentration at half of the fitted maximal effect.

SMILES	TbPYK inhibitor	Sm TGR block	AMA1-RON2 inh	RE007 growth inh	LmPK inhibitor
COc1ccc(CNC(=O)c2ccc3c(c2)CCN3S(=O)(=O)c2ccc(C)cc2)cc1	9%	3%	x	x	x
COc1ccc2[nH]c3c4c(ccc3c2c1)C(=O)C=CC4=O	u	0.71µM*	u	9%	u
CC(=O)Nc1ccc2c(c1)CC1(C(=O)N(C)C(=O)N(C)C1=O)C1CCCN21 (stereo not drawn)	-9%	45µM*	102%	-7%	14%
CCOc1ccccc1NC(=O)Cn1c(=O)nc(-c2ccccc2F)c2cc(Cl)ccc21	3%	-12%	x	x	x
COC(=O)C1=C(c2cccc(C#N)c2)C[C@@H]2CC[C@H]1N2C(=O)NCc1ccco1	-8%	35µM*	1%	-10%	x
CCOC(=O)c1sc(/S(C)=N\S(=O)(=O)c2cccc(Cl)c2)c2c1CCC=C2 (stereo not drawn)	-12%	2.8µM*	2%	-10%	-1%
CCC(=O)Nc1cccc(NC(=S)NC(=O)c2ccccc2)c1	5%	45µM*	-1%	-3%	-1%
Nc1ccc(N=Nc2ccc(N)cc2)cc1	3%	-12%	-10%	-18%	-1%
COC(=O)c1ccc(C2Nc3c(C)cc(C)cc3C3C=CCC32)cc1 (stereo not drawn)	u	1.1µM*	x	x	x
Cc1c(C(=O)N2CCCC2)oc2c1-c1nn(CC(=O)NCc3cccc(Br)c3)cc1CC2	-3%	-12%	x	x	x
O=C1C(Nc2ccc(O)cc2)=C/C(=N/S(=O)(=O)c2cccs2)c2ccccc21	-23%	-17%	25µM*	-30%	u
N#CC(C#N)=C1C=CC=CN1/C(=C\c1ccccc1)C(=O)c1cccs1	-25%	0.28µM*	7%	-7%	-14%
Cc1cccc(CN2CCN(CC(=O)NCCc3ccc(Cl)cc3)C2=O)c1	-1%	-9%	x	x	x
Cc1ccc(-n2nc3c(N4CCCC(C(=O)NCc5ccccc5C)C4)nnc(C)c3c2C)cc1 (stereo not drawn)	3%	6%	x	x	x
CC(C)CCNC(=O)CN1C(=O)CSc2ccc(S(=O)(=O)N3CCC(C)CC3)cc21	0%	3%	x	x	x
O=C(Oc1ccc(=O)n(-c2ccccc2)n1)c1cccc(Cl)c1	-1%	16µM*	-2%	-19%	2%
COC(=O)CN1C(=O)[C@H]2[C@@H](c3ccc(C)o3)N3C(=O)CN(Cc4ccccc4)C(=O)[C@@]3(C)[C@H]2C1=O	-28%	22µM*	11%	3%	-5%
COc1ccccc1NC(=S)NCc1ccco1	-2%	35µM*	-1%	-14%	3%
C=C(C)CNC(=S)N/N=C(\C)c1cccc(NC(C)=O)c1	0%	-21%	58%	1%	0%
Cc1cccc(C)c1NC(=O)CCS(=O)(=O)c1ccc2c(c1)n(C)c(=O)c(=O)n2C	5%	-18%	x	x	x
CCCCOc1ccc(C(=O)NCCc2sc3nc(-c4ccc(OC)cc4)nn3c2C)cc1	1%	9%	x	x	x
C(=N\n1cnnc1SCc1ccccc1)/c1ccco1	7%	22µM*	-2%	-13%	-3%
CC1CCC(NC(=O)c2ccc3c(c2)N(Cc2ccccc2F)C(=O)c2ccccc2S3)CC1 (stereo not drawn)	9%	3%	x	x	x
CN(C)S(=O)(=O)c1ccc(S(=O)(=O)N(CC(=O)Nc2ccccc2)Cc2ccco2)cc1	-5%	4%	-8%	-19%	0%
Cc1cccc(-n2c(O)c(C)c(=O)[nH]c2=S)c1	-15%	40µM*	0%	-19%	4%
SMILES	TbPYK inhibitor	Sm TGR block	AMA1-RON2 inh	RE007 growth inh	LmPK inhibitor
Cc1ccc(-n2ncc(C(=O)NCCN3CCCC3)c2C2CCN(C(=O)OC(C)(C)C)CC2)cc1C	2%[15.4 µM]	-25%	x	x	x
Cc1ccc(-n2nnc(-c3cccnc3)n2)cc1	-1%	x	13%	-13%	x
CC(=O)Cc1nsc(NC(=O)c2ccco2)n1	-2%	45µM*	4%	-14%	-6%
O=C(CSc1ncc(S(=O)(=O)c2ccc(Cl)cc2)c(=O)[nH]1)Nc1ccc2c(c1)OCCO2	1%	-1%	x	x	x
O=C(c1cnccn1)N1CCCC(N2CCN(c3cccc(Cl)c3)CC2)C1 (stereo not drawn)	-2%	89µM*	5%	-14%	2%
S=c1[nH]nc(-c2ccc3c(c2)OCO3)n1-c1ccccc1	u	-16%	12%	21%	7.1µM*
COC(=O)c1ccc(-n2ccnc2)cc1	1%	0%	9%	3%	-8%
CNC(=O)c1nnsc1S(=O)c1ccc(Cl)cc1 (stereo not drawn)	-15%	0.32µM*	0%	35µM*	-3%
COc1cccc(C2C(C(=O)/C=C/c3ccco3)=C(O)C(=O)N2CCN2CCOCC2)c1 (stereo not drawn)	-12%	4.5µM*	-9%	5%	7%[11.5 µM]
COc1ccc(C(=O)/C=C/C(=O)N(CC(=O)NCCC(C)C)Cc2cccs2)c(O)c1	u	2.8µM*	0%	1%	-16%
CCn1c(-c2cccn(Cc3ccc(Cl)cc3Cl)c2=O)n[nH]c1=S	5.6µM*	4%	75%	21%	11%
O=C(CC1CCCCC1)c1c(O)c2ccccc2oc1=O	0%	50µM*	-19%	-8%	-4%
O=C(CSc1ncc2c(n1)-c1ccccc1N(Cc1ccc(F)cc1)S2(=O)=O)c1ccc(Cl)cc1	1%	2%	x	x	x
CCOC(=O)c1cc(-c2ccc(OC)cc2)n(CCC(=O)NC2CCC(C)CC2)c1C (stereo not drawn)	-3%	4%	x	x	x
Cc1ccc(-c2nc3ccc(NS(=O)(=O)c4ccccc4)cc3[nH]2)o1	-24%	35µM*	-7%	1%	1%
CN1CCc2nc3sc(C(=O)Nc4ccccc4C(F)(F)F)c(N)c3cc2C1	-8%	-8%	x	x	x
CC#CCN1c2ccccc2[C@]23C[C@@H](C(=O)OC)N(S(=O)(=O)c4ccc(C#N)cc4)C2=NC(C(=O)OC)=C(C(=O)OC)[C@H]13	x	x	x	x	1%[11.5 µM]
COc1ccccc1NC(=O)CN1CCN(CC(=O)Nc2cc(C)ccc2OC)CC1	-22%	-8%	0%	1%	-3%
Cc1ccc(C(=O)N2CCN(C(=O)c3ccccc3)C2c2ccc(N(C)C)cc2)cc1 (stereo not drawn)	-7%	3%	-8%	x	4%
COC(=O)c1ccc(NC(=S)Nc2ccccc2)cc1	0%	32µM*	-4%	-12%	4%
Cn1c(NCc2ccccc2F)nc2ccccc21	-6%	1%	x	x	x
COc1ccc(N2CCN(c3ccc(NC(=O)/C=C\C(=O)O)cc3)CC2)cc1	7%	-2%	-29%	-10%	3%
CC(C)c1nnc(NC(=O)CCS(=O)(=O)c2ccccc2)s1	0%	18µM*	-16%	5%	-6%
O=C(/C=C/c1ccc2c(c1)OCCO2)c1ccccc1	-7%	-26%	-7%	u	13µM*
COc1ccc(Oc2ccc(N/C=C3/CCCC3=O)cc2)cc1	20%	-15%	11%	-3%	-2%
